Hit rate of the full screen: of about 140,000 compounds, about 1,200 (0.86%) were called active. This excerpt belongs to a sample that is enriched for actives. Unmarked numbers belong to inactive results. Cut-off read from the data, not from the text of the source: active = activity change below about -25%; inactive = the rest.
Target: Inositol hexakisphosphate kinase 1 (Homo sapiens) (UniProt Q92551)
Assay: Primary qHTS assay for small molecule inhibitors of Inositol hexaphosphate kinase 1 (IP6K1); note: series mostly up to about 58 µM
Conditions: ADP-Glo luminescence, 2 h, hits give low values
Summary of the method: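 ADP-Glo luminescence measures ADP made by human IP6K1 during a 2 h RT reaction with ATP/IP6 (mix at 1.3 mM/130 uM); top library doses 57.5 and 19.1 uM final.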
% is set by controls: 0 for no effect and ±100 for the full control effect.

Inositol hexakisphosphate kinase 1 (Homo sapiens), sequence (Q92551 whole entry, looked up): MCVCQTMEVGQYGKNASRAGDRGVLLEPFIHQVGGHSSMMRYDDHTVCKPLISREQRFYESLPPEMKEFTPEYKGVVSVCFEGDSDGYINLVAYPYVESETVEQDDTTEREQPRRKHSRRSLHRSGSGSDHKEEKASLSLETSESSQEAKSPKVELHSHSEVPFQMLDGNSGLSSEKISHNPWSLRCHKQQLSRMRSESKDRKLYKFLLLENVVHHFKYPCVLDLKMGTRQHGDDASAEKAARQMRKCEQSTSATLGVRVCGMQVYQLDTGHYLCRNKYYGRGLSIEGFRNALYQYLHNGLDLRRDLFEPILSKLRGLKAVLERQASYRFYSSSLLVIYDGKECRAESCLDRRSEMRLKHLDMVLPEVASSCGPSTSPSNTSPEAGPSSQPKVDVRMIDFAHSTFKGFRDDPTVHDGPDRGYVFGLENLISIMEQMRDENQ

Compound | activity change
CCNC(=O)CCc1c(CC)nn(-c2ccc(F)cc2)c1Oc1ccccc1 | 1.63%
Cc1cc(C(=O)N2CCC3(CCCNC3=O)C2)ccc1N1CCOCC1 (stereo unspecified) | 11%
COc1ccc(Nc2cnc3ccc(-c4ccc(OC)nc4)nn23)cc1 | -13.5%
Cc1ccc(CNC(=O)CCc2c(C)nc3c(c(C)nn3-c3ccccc3)c2C)cc1 | -26.3% (active)
COc1ccc(C(=O)N2CCCC2C(=O)N2CCCC2c2nc3ccncc3[nH]2)cc1 (stereo unspecified) | 15.6%
COc1ccc(-c2nn(CC(=O)NC3CCCC3)c3c2cnc2ccc(F)cc23)cc1 | 19.4%
CCOc1ccc(CC(=O)NC2CCN(c3cc(-c4ccc(F)cc4)[nH]n3)CC2)cc1OCC | 22.5%
Cc1noc2c(-c3cccc(CO)c3)cc(-c3ccccc3)nc12 | -16.9%
O=C(Nc1cccc(-c2nc3ccccc3o2)c1)c1cccc(Br)c1 | 18.7%
Cc1ccc(C)c(NC(=O)C2CCCN(S(=O)(=O)c3cn(C)cn3)C2)c1 (stereo unspecified) | 5.66%
O=C1CCN(C(=O)[C@H](Cc2ccccc2)NC(=O)NC2CCCCC2)CCCOCCN1 | 9.58%
CCCC(C)N1CC2(CCN(C(=O)c3csc(C(C)C)n3)CC2)OC1=O (stereo unspecified) | 4.73%
COc1ccccc1-c1cc(-c2cn[nH]c2)c2onc(C)c2n1 | -25.3% (active)
CCOC(=O)c1ccc(CSc2nnc3cc(C)c4ccccc4n23)cc1 | -36.2% (active)
Cn1ncc2c(C(=O)NCc3ccc(Cl)cc3)cc(-c3ccc(F)cc3)nc21 | 11.6%
O=C(c1cccc(OC2CN(Cc3nccs3)C2)c1)N1CCOCC1 | -3.36%
Cc1nc2c(c(C)nn2-c2ccccc2)c(C)c1CCC(=O)NCCc1ccc(Cl)cc1 | 11.8%
NC(=O)Cn1ccc2cc(OCC3CCN(C(=O)C4CCCC4)CC3)cnc21 | -2.13%
CC(O)CNC(=O)c1ccc(-c2ncc3cnc(C4=CCOCC4)cn23)cc1 (stereo unspecified) | -10.8%
O=C(NCc1ccc(F)cc1)C1CCN(c2nccc(Nc3ccccc3F)n2)CC1 | 18.1%
CC1=C[C@@H](CNC(C)C)[C@H](C(C)C)C[C@H]1Cc1nnc(-c2ccc(C)cc2)o1 | -3.97%
CCOc1ccccc1NC(=O)C1=C(C)Nc2ncnn2C1c1ccc(NC(C)=O)cc1 (stereo unspecified) | -19.2%
CC(C)(C)c1ccc(C(=O)Nc2cc(Cl)c(Br)cc2C(=O)O)cc1 | -35.3% (active)
O=C1CCC2(C(=O)NCCCN3CCCC3)CCC=C2N1C1CCCC1 (stereo unspecified) | 9.28%
CN(c1ccccc1)c1cc(=O)c2ccnc(NC3CCOCC3)c2o1 | -36.2% (active)
COc1ccc(C2Cn3nnc(C(=O)N4CCC(C(=O)NCc5ccc(C)cc5)CC4)c3CO2)cc1 (stereo unspecified) | -5.17%

Compound | activity change
O=c1cc(N2CCOCC2)oc2c(NCc3ccncc3)nccc12 | -7.16%
Cc1ccc(-c2ccc3nnc(CNC(=O)c4ccccn4)n3n2)cc1 | -2.05%
CSc1ccc(-c2ccc(C=O)cc2)cc1 | -28.5% (active)
Cc1noc(-c2ccc(OC3CN(C(=O)c4ccco4)C3)cc2)n1 | 5.28%
COc1ccc(N2CC(c3noc(-c4cc(OC)c(OC)c(OC)c4)n3)CC2=O)cc1 (stereo unspecified) | 12.4%
CCc1ccccc1N1C(=O)CN(S(=O)(=O)CC)CC1(C)C(=O)NC1CCCCC1 (stereo unspecified) | -30.6% (active)
CN(C)c1ccc(CN2CCC(N3Cc4ccccc4C3=O)CC2)cc1 | -12.5%
COc1ccc(-c2nc(-c3ccccc3)nc3c2CN(C(=O)c2ccc(C)cc2)CC3)cc1 | 6.25%
CCCn1c(C)cnc1C1CCN(S(C)(=O)=O)C1 (stereo unspecified) | 2.78%
CCOc1ncccc1C(=O)N1CCN(Cc2ccccc2)CC(O)C1 (stereo unspecified) | -34.4% (active)
COc1ccccc1-c1cc(-c2cccc([S+](C)(=O)[O-])c2)c2onc(C)c2n1 | 2.9%
CN1CC(=O)N(C2CCC2)Cc2c(NCC(C)(C)C)ncnc21 | 15.1%
CN(C)c1ccc(CN(C)C2CCc3ccccc3C2)cc1 (stereo unspecified) | -16.7%
O=Cc1cccc(-c2cc(F)cc(F)c2)c1 | -5.81%
CCOc1ccc(N2CC(c3nc4ccccc4n3CCOc3ccc(OC)cc3)CC2=O)cc1 (stereo unspecified) | -11.8%
N#CC1CCN(C(=O)c2ccc3nnc(Cc4ccco4)n3c2)CC1 | 2.16%
COc1ccc(Cl)cc1-c1ccc2c(c1)C(=O)N1CCN(C(=O)CSC)C[C@@H]1C(=O)N2 | -8.89%
O=C(NC1CCN(c2nccc(Nc3ccccc3Cl)n2)CC1)c1ccccn1 | 0.678%
C[C@H]1[C@@H]2[C@@H](O)C([C@H](C)C(=O)NC3CCCC3)CC[C@@]2(C)CC[C@@H]1NC(=O)c1ccc(C#N)cc1 (stereo partly specified) | 8.22%
Cc1ccc(SCC(=O)Nc2ccc3oc(-c4ccccc4C)nc3c2)cc1 | 18.6%
CCOC(=O)[C@@H]1[C@@H](O)C(=O)N(Cc2ccccc2)C12CCN(C(=O)c1cc3ccccc3s1)CC2 | 14.8%
O=C(Cc1cccc(F)c1)N1CCC[C@H]1c1nc(-c2ccc(F)cc2)n[nH]1 | 21.1%
CCOC(=O)c1cc2c(=O)n3ccccc3nc2n(CC2CCCO2)c1=NC(=O)c1ccc(C(C)(C)C)cc1 (stereo unspecified) | -2.99%
CC(=O)c1cc(CC(=O)NCc2cc(F)c(F)cc2F)cs1 | -1.78%
COc1ccc(C2Cn3nnc(C(=O)N4CCN(C(=O)c5ccc(C)cc5C)CC4)c3CO2)cc1 (stereo unspecified) | -25.2% (active)

From PubChem BioAssay AID1645851 (National Center for Advancing Translational Sciences (NCATS), 2021)
